# Assay results reported in PubChem BioAssay.
# The list shows a part of the results. The source made the active and inactive calls. Rule as the data show it, unless noted: active = inhibition above about 36%; inactive = the rest.
# Key:
# [1] = StAR promoter reporter inhibitors, counter-screen for LRH-1 inverse agonist project, cell-based, luminescence, high throughput (AID 651611; in the data active = inhibition above about 28%); conditions: StAR promoter luciferase reporter counterscreen, at 3.6 µM, hits give high values
# [2] = target: Nuclear receptor subfamily 5 group A member 2 (Homo sapiens) (UniProt O00482); assay: NR5A2 activity suppression in reporter cells – cell-based, luminescence, confirmation (AID 651613; in the data active = inhibition above about 42%); conditions: cell-based LRH-1 luciferase reporter, inverse agonism; at 3.6 µM; hits give high values
# [3] = target: Steroidogenic factor 1 (Homo sapiens) (UniProt Q13285); assay: inverse agonism at SF1 nuclear receptor – cell-based, luminescence, high throughput, counter-screen for LRH-1 inverse agonist project (AID 651614; in the data active = inhibition above about 44%); conditions: cell-based SF1 luciferase reporter, at 3.6 µM, hits give high values
# [4] = compounds suppressing VP16-driven luciferase signal – cell-based, luminescence, high throughput, counter-screen for LRH-1 inverse agonist project (AID 651615; in the data active = inhibition above about 33%); conditions: Gal4-VP16 luciferase reporter cells, at 3.6 µM, hits give high values
# [5] = tested on: transactivating tegument protein VP16 (Human herpesvirus 1); assay: compounds suppressing VP16-driven luciferase signal – cell-based, luminescence, single concentration, counter-screen for SRC2 inhibitor project (AID 652007); conditions: cell-based VP16 transactivation luciferase reporter, at 8.9 µM, hits give high values
# [6] = target: Nuclear receptor coactivator 2 (Homo sapiens) (UniProt Q15596); assay: inhibition of GAL4-SRC2 driven luciferase expression – cell-based, luminescence, HEK293, triplicate, confirmation (AID 652008;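 active = mean inhibition above 46.5%, the solvent-only control mean plus 3 SD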); conditions: HEK293 GAL4-SRC2 luciferase reporter, at 8.9 µM, hits give high values
# [7] = tested on: DAF-12 nuclear receptor (Heterodera glycines), GAL4-LBD fusion; assay: hgDAF-12 GAL4 fusion reporter activation, retest – cell-based, luminescence, HEK293, GAL4-LBD fusion, confirmation (AID 743050;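 active = mean activation over triplicate wells above the hit cutoff derived from the earlier primary screen, cut at about 11% in these data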); conditions: HEK293 GAL4-hgDAF12 luciferase reporter, agonist mode; at 6.8 µM; hits give high values
# [8] = target: Oxysterols receptor LXR-beta (Homo sapiens) (UniProt P55055); assay: nonspecific reporter activation via LXR – cell-based, luminescence, HEK293, H. glycines campaign, counter-screen for hgDAF-12 agonist project, confirmation (AID 743051;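 active = mean activation of the triplicate above a set limit carried over from the primary screen, none filed active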); conditions: HEK293 Gal4-LXR luciferase reporter, 24 h; at 6.8 µM; hits give high values
# [9] = BSA probe fluorescence interference – biochemical, TAMRA-labeled BSA, counter-screen for TCR-CD3 interaction inhibitor project (AID 652035; in the data active = inhibition above about 23%); conditions: TAMRA-labeled BSA probe fluorescence counterscreen; at 9.4 µM; hits give high values
# [10] = tested on: T-cell receptor (TCR)-CD3 interaction, human; assay: blockers of TCR binding to CD3 – biochemical, fluorescence, TAMRA-labeled TCR probe, confirmation (AID 652036; in the data active = inhibition above about 19%); conditions: TAMRA-labeled TCR probe fluorescence binding assay; at 9.4 µM; hits give high values
# [11] = target: Oxysterols receptor LXR-beta (Homo sapiens) (UniProt P55055); assay: nonspecific reporter activation via LXR – cell-based, luminescence, HEK293, H. contortus campaign, counter-screen for hcDAF-12 agonist project, confirmation (AID 743027;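 active = mean percent activation of the reporter above a cutoff set as the average over tested compounds plus their standard deviation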); conditions: HEK293 Gal4-LXR tk-luc reporter, 24 h, at 6.8 µM, hits give high values, normalized: DMSO 0%, positive control 100%
# [12] = tested on: Nuclear hormone receptor DAF-12 (Haemonchus contortus); assay: hcDAF-12 luciferase reporter activation, retest – cell-based, luminescence, HEK293, lit1-tk-luc, triplicate, confirmation (AID 743032;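 active = mean activation across triplicate tests above the threshold derived from the earlier primary screen, cut at about 5.5% in these data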); conditions: HEK293 hcDAF-12 lit1-tk-luc reporter, at 6.8 µM, hits give high values
# [13] = reduced OD of V66 E. coli with T4 gene 2 phage – absorbance, RecBCD inhibitor project, confirmation (AID 651982;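 active = mean inhibition over triplicates exceeding the hit threshold derived in the original primary screen, cut at about 11% in these data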); conditions: E. coli V66 + T4 2- phage, growth OD; at 11.9 µM; hits give high values
# [14] = bacterial growth inhibition – absorbance, high throughput, counter-screen for RecBCD inhibitor project (AID 651983; in the data active = inhibition above about 20%); conditions: E. coli viability, absorbance (OD) growth; at 11.9 µM; hits give high values
# [15] = reduced optical density, T4-challenged addAB+ bacteria – absorbance, E. coli V3065, T4 phage, counter-screen for RecBCD inhibitor project, confirmation (AID 651984;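 active = mean inhibition above the solvent-only control wells' mean plus 3 SD, cut at about 22% in these data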); conditions: E. coli expressing H. pylori AddAB + T4 phage, OD growth; at 11.9 µM; hits give high values
# Nuclear receptor subfamily 5 group A member 2 (Homo sapiens), sequence (O00482 whole entry, looked up): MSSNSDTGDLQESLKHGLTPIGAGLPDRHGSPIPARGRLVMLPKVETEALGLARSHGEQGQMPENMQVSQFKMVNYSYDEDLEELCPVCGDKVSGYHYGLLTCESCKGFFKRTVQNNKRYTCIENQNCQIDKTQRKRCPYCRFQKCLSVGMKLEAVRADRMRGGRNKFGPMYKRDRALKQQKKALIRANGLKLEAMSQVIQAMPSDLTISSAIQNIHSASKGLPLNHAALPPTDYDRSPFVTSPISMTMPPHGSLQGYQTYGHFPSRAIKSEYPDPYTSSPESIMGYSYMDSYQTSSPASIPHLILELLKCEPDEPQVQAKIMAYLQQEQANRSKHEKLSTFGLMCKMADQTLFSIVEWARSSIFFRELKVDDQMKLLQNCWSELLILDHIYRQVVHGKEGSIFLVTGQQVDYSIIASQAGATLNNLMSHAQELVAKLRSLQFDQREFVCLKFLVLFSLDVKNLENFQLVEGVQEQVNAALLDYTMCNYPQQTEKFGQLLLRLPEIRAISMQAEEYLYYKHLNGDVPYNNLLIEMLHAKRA
# Oxysterols receptor LXR-beta (Homo sapiens), sequence (P55055 whole entry, looked up, the tested form may be a part): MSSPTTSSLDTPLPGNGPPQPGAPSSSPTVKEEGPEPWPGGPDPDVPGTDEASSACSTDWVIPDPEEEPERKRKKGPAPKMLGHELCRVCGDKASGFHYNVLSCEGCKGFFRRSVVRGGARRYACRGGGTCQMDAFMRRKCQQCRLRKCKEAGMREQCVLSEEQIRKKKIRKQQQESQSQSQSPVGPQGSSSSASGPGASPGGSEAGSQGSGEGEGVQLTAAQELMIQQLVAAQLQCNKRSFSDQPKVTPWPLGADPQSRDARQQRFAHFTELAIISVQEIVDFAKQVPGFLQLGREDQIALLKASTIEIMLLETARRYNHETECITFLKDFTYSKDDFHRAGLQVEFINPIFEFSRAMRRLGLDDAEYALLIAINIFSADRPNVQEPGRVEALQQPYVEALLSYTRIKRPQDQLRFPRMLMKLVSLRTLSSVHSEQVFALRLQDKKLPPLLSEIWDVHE
# Steroidogenic factor 1 (Homo sapiens), sequence (Q13285 whole entry, looked up, the tested form may be a part): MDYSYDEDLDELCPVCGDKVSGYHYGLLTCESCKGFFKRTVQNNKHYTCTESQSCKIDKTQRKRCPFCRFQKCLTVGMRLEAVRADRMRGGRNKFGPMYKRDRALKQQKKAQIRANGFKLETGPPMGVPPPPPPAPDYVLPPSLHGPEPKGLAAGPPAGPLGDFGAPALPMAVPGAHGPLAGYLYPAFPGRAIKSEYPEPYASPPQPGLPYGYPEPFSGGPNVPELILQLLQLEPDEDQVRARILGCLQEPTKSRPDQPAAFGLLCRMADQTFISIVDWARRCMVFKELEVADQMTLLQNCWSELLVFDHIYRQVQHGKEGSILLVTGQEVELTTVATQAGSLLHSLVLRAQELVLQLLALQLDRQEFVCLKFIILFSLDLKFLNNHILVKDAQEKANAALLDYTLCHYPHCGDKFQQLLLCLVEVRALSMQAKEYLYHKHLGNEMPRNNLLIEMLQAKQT
# Nuclear receptor coactivator 2 (Homo sapiens), sequence (Q15596 whole entry, looked up, the tested form may be a part): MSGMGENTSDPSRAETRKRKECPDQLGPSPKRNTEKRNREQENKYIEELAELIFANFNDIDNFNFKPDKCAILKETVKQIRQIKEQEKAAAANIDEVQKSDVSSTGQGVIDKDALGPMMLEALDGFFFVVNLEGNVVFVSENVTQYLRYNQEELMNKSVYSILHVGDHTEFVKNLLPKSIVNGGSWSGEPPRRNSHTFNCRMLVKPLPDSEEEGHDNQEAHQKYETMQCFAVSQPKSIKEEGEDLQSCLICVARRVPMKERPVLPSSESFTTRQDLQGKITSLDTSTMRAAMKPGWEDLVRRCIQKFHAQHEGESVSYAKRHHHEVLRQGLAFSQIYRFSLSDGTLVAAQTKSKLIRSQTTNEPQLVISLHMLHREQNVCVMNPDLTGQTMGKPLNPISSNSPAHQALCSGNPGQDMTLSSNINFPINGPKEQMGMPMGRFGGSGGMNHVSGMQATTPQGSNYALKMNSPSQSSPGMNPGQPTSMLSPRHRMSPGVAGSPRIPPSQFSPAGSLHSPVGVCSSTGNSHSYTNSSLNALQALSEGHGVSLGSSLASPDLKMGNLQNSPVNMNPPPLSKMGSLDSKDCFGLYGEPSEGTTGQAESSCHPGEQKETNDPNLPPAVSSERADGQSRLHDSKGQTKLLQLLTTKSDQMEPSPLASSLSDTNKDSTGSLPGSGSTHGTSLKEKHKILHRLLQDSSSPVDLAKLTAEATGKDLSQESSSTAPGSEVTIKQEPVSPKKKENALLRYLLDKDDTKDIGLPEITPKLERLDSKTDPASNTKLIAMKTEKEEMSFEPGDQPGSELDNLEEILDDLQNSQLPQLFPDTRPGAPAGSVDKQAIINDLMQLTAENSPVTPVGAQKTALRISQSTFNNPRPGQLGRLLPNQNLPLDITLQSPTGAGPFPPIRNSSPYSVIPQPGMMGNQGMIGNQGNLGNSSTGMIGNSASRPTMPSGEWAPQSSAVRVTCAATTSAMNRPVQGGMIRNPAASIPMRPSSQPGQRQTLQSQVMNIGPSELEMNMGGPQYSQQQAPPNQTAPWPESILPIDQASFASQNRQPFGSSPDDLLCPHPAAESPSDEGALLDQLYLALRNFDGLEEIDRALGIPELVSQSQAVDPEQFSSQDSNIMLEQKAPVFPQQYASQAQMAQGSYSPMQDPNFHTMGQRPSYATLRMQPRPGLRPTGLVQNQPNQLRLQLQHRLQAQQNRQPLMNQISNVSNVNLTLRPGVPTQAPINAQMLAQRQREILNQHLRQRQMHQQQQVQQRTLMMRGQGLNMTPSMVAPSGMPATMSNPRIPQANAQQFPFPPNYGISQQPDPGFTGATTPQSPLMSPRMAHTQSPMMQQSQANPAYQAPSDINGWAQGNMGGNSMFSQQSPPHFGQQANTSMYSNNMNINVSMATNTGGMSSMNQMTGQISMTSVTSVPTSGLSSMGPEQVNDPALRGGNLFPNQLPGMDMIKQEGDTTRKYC
structure (smiles),measurement,setting,value
CN1C(=O)C(=Cc2ccc(N3CCCCCC3)cc2)C(=O)N(C)C1=O,inhibition,[1],9.79% (inactive)
same,inhibition,[2],57% (active)
same,inhibition,[3],48.1% (active)
same,inhibition,[4],-4.85% (inactive)
C[C@@H]1O[C@@H](O[C@@H]2C=C3CC[C@@H]4C(CC[C@]5(C)[C@@H](c6ccc(=O)oc6)CC[C@]45O)[C@@]3(C)CC2)[C@H](O)[C@H](O)[C@H]1O (some centres not stated),inhibition,[5],67.9% (active)
same,inhibition,[6],69.7% (active)
CC(=O)OC1C(O)C(C)OC(OC2C(OC(=O)C3CCC4C(C3)OC3(CC(OC(=O)/C=C/c5ccccc5)C(C)CO3)C43CO3)OC(C)C(O)C2OC(C)=O)C1O (configuration not stated),inhibition,[5],79.4% (active)
same,inhibition,[6],75.2% (active)
COC1C(O)C(C)OC(OC2CCC3(C)C(CCC4C3C(O)CC3(C)C(C5=CC(=O)OC5)CCC43O)C2)C1O (configuration not stated),inhibition,[1],97.3% (active)
same,inhibition,[2],110% (active)
same,inhibition,[3],98.8% (active)
same,inhibition,[4],91.1% (active)
same,inhibition,[5],57.6% (active)
same,inhibition,[6],22.7% (inactive)
CCOP(=O)(OCC)C1(O)C(=O)Nc2ccc(Br)cc21 (configuration not stated),inhibition,[5],-7% (inactive)
same,inhibition,[6],-5.26% (inactive)
Cc1nc2cc(-c3cccc(F)c3)nn2c(C)c1CCC(=O)N1CCC2(CC1)OCCO2,inhibition,[5],-18.5% (inactive)
same,inhibition,[6],40% (inactive)
Cc1ccccc1CN1Cc2cnnn2-c2ccccc2C1C#N (configuration not stated),inhibition,[5],39.8% (active)
same,inhibition,[6],48.8% (active)
CN1C(=O)C[N+]([O-])=C(c2ccccc2)c2cc(Cl)ccc21,inhibition,[5],13.7% (inactive)
same,inhibition,[6],0.34% (inactive)
CC(=O)OC(C)(C)/C=C/C(=O)C(C)(O)C1[C@H](O)C[C@@]2(C)C3CC=C4C(CC[C@@H](O)C4(C)C)[C@]3(CO)C(=O)C[C@]12C (some centres not stated),inhibition,[5],31.1% (inactive)
same,inhibition,[6],55.2% (active)
COc1cc(CC(C)N)c(OC)cc1I (configuration not stated),inhibition,[5],-16.9% (inactive)
same,inhibition,[6],8.7% (inactive)
Nc1cccc(SC2CC(=O)N(c3ccc(Cl)cc3C(=O)c3ccccc3)C2=O)c1 (configuration not stated),inhibition,[5],3.94% (inactive)
same,inhibition,[6],17.3% (inactive)
CN(Cc1cccc(-c2cccnc2)c1)C(=O)Oc1ccc([N+](=O)[O-])cc1,inhibition,[5],2.36% (inactive)
same,inhibition,[6],49.7% (active)
CC(C)(C)c1ccc(OC(=O)N2CCCCC2)cc1,activation,[7],14.1% (active)
same,activation,[8],0.52% (inactive)
O=C(N/N=C/c1c(O)n(Cc2ccccc2)c(=O)[nH]c1=O)c1ccccc1,activation,[7],1.81% (inactive)
same,activation,[8],0.01% (inactive)
CC1OC(OC2C=C3CCC4C(CCC5(C)C(c6ccc(=O)oc6)CCC45O)C3(C)CC2)C(O)C(OC2OC(CO)C(O)C(O)C2O)C1O (configuration not stated),inhibition,[1],95.6% (active)
same,inhibition,[2],110% (active)
same,inhibition,[3],97.2% (active)
same,inhibition,[4],94.4% (active)
same,inhibition,[5],63.6% (active)
same,inhibition,[6],48.1% (active)
Cc1ccc(N2C(=O)NC(=O)C(CCc3ccccn3)(Cc3ccc(F)cc3)C2=O)cc1 (configuration not stated),inhibition,[5],-10.7% (inactive)
same,inhibition,[6],7.3% (inactive)
NC(=O)c1c(Br)n(C2OC(CO)C(O)C2O)c2ncnc(N)c12 (configuration not stated),inhibition,[5],15.6% (inactive)
same,inhibition,[6],35.3% (inactive)
C[C@@H]1C[C@@H]([C@H](O)CC2CC(=O)NC(=O)C2)C(=O)[C@@H](C)C1,inhibition,[2],109% (active)
same,inhibition,[3],97.9% (active)
same,inhibition,[5],48% (active)
same,inhibition,[6],59.3% (active)
FC(F)(F)c1ccccc1N1CC1c1ccncc1 (configuration not stated),inhibition,[5],-14.4% (inactive)
same,inhibition,[6],-11.4% (inactive)
COC(=O)C1=C(c2ccc(-c3ccccc3)c(F)c2)C[C@@H]2CC[C@H]1N2C(=O)NCc1ccc(F)cc1,inhibition,[5],-5.9% (inactive)
same,inhibition,[6],2.93% (inactive)
O=Cc1cn(Cc2ccc(F)cc2Cl)c2ccccc12,inhibition,[5],14.2% (inactive)
same,inhibition,[6],26.5% (inactive)
CC/C(=N\NC(=O)c1ccccc1O)c1c(O)n(Cc2ccccc2)c(=O)[nH]c1=O,inhibition,[9],-6.16% (inactive)
same,inhibition,[10],29.4% (active)
COc1ccc(C(=O)C2CN(C)CC2C(=O)c2ccc(OC)cc2)cc1 (configuration not stated),activation,[11],-0.19% (inactive)
same,activation,[12],0.28% (inactive)
COC(=O)C1=C(C(=O)OC)C2c3ccccc3C1c1ccccc12,inhibition,[5],12.3% (inactive)
same,inhibition,[6],2.05% (inactive)
O=C(c1ccc(Cl)cc1)C1CCCN(Cc2cccc3ncccc23)C1 (configuration not stated),inhibition,[5],14.6% (inactive)
same,inhibition,[6],-6.97% (inactive)
COC1=C(C)C(=O)C2=C(C1=O)C(CO)N1C(C#N)C3CC4C(C1C2N1CCOC41)N3C (configuration not stated),inhibition,[1],86.5% (active)
same,inhibition,[2],106% (active)
same,inhibition,[3],96.2% (active)
same,inhibition,[4],95.3% (active)
same,inhibition,[5],41.7% (active)
same,inhibition,[6],57% (active)
Oc1ccc(-[n+]2c(-c3ccccc3)cc(-c3ccccc3)cc2-c2ccccc2)cc1,inhibition,[5],35.3% (inactive)
same,inhibition,[6],33.1% (inactive)
Cc1nc2cc(-c3ccc(Cl)cc3)nn2c(C)c1CCC(=O)N1CCC2(CC1)OCCO2,inhibition,[5],16.4% (inactive)
same,inhibition,[6],70.5% (active)
O=C1NC(=O)N(Cc2ccco2)C(=O)/C1=C/C=C/c1ccco1,inhibition,[5],8.52% (inactive)
same,inhibition,[6],-57.3% (inactive)
CCc1nnc(NS(=O)(=O)c2ccc(N=Cc3c(O)n(-c4ccccc4)c(=O)[nH]c3=O)cc2)s1,inhibition,[13],11.7% (active)
same,inhibition,[14],7.85% (inactive)
same,inhibition,[15],32.1% (active)
CC(=O)OC1CC(OC2C(O)CC(OC3C(O)CC(OC4CCC5(C)C(CCC6C5CCC5(C)C(C7=CC(=O)OC7)CCC65O)C4)OC3C)OC2C)OC(C)C1OC1OC(CO)C(O)C(O)C1O (configuration not stated),inhibition,[1],94.6% (active)
same,inhibition,[2],109% (active)
same,inhibition,[3],96.6% (active)
same,inhibition,[4],92.5% (active)
same,inhibition,[5],67.4% (active)
same,inhibition,[6],54.4% (active)
COc1ccc2c3c1O[C@H]1C(=O)CC[C@H]4[C@@H](C2)N(C)CC[C@]314,inhibition,[5],-4.81% (inactive)
same,inhibition,[6],-28.4% (inactive)
CCOC(=O)C1(CCc2ccccc2)CCN(Cc2cccc3cnccc23)CC1,inhibition,[5],10.4% (inactive)
same,inhibition,[6],9.69% (inactive)
COc1ccc(S(=O)(=O)N2Cc3cnnn3-c3ccccc3C2C#N)cc1 (configuration not stated),inhibition,[5],1.55% (inactive)
same,inhibition,[6],-21% (inactive)
C=C1C(=O)O[C@H]2C[C@@H](C)[C@@H]3C=CC(=O)[C@@]3(C)C[C@H]12,inhibition,[5],69.4% (active)
same,inhibition,[6],23% (inactive)
c1cncc(-c2ccc3n2Cc2cnnn2-c2ccccc2-3)c1,inhibition,[5],11% (inactive)
same,inhibition,[6],21.8% (inactive)
O=[N+]([O-])c1ccc(N2CCCC(C(F)(F)F)C2)c2ccncc12 (configuration not stated),inhibition,[5],10.6% (inactive)
same,inhibition,[6],34.3% (inactive)
CCOP(=O)(OCC)c1cccc(OP(=O)(c2cccc([N+](=O)[O-])c2)c2cccc([N+](=O)[O-])c2)c1,inhibition,[5],-4.6% (inactive)
same,inhibition,[6],-32.1% (inactive)
CC(=O)O[C@H]1C[C@@H]2OC3C=C(C)CCC3(C)[C@@]1(C)[C@@]21CO1 (some centres not stated),inhibition,[1],95.6% (active)
same,inhibition,[2],109% (active)
same,inhibition,[3],96.8% (active)
same,inhibition,[4],96.8% (active)
same,inhibition,[5],79.3% (active)
same,inhibition,[6],77.9% (active)
CCn1ccnc1CN1CCCC(C(=O)c2cccc(C(F)(F)F)c2)C1 (configuration not stated),inhibition,[5],-3.5% (inactive)
same,inhibition,[6],15.9% (inactive)
CCN1CCN(S(=O)(=O)c2ccc(Cl)c(C(=O)Nc3ccc(C(=O)N(CC)CC)cc3)c2)CC1,inhibition,[5],-10.1% (inactive)
same,inhibition,[6],2.66% (inactive)
